Screen size: about 52,000 compounds; about 1,700 (3.3%) were called active. Cut-off read from the data, not from the text of the source: active = survival mostly below about 52% (no sharp cut-off); inactive = mostly above about 56%. Many of the other results were omitted from the sample, so actives are more common in it than they were.
Test system: Wild type
Assay: S. aureus survival, RN4220 and DeltatarO strains – OD600, teichoic acid synthesis inhibitors, primary screen (AID 463173)
Conditions: S. aureus RN4220 wild type/DeltatarO growth, OD600, 18 h, hits give low values, screened at 18.75 µg/mL (by protocol)

Question: COc1cccc(CNc2ccc3c(c2)ncn3C)c1OC was tested. Which survival did it give?
Answer: Its survival is 121% (inactive).

Question: Cc1cccc(N2CCN(C(=O)c3noc4c3COc3ccc(C)cc3-4)CC2C)c1 (stereo not given) was tested. Which survival did it give?
Answer: The survival was 80% (inactive).

Question: For COc1ccc(N2CCN(C(=O)c3cc4c(s3)-c3ccccc3OC4)CC2)cc1, which survival is on record?
Answer: The survival was 116% (inactive).

Question: How did the survival turn out when CC1CCCCN1C(=O)CSc1n[nH]c(-c2ccccc2Cl)n1 (stereo not given) was run?
Answer: The survival was 72% (inactive).

Question: Cc1ccccc1Nc1c(-c2ccc(Cl)cc2)nc2c(C)cccn12 was tested. Which survival did it give?
Answer: The survival was 73% (inactive).

Question: For CCOc1ccccc1NC(=O)N1CCc2c(sc3c2CCCC3)C1c1ccccc1 (stereo not given), which survival is on record?
Answer: Its survival is 75% (inactive).

Question: For COc1ccc(C(=O)Nc2ccc(-c3nnc4n3CCCCC4)cc2)cc1OC, which survival is on record?
Answer: Its survival is 65% (inactive).

Question: Which survival does the source give for Cc1ccc2nc3c(c(Nc4ccc(C)c(C)c4)c2c1)CCC3 here?
Answer: Its survival is 39% (inactive).

Question: Which survival does the source give for CC(C)(C)OC(=O)N1CCC(c2c(C(=O)N3CCN(c4ncccn4)CC3)cnn2-c2ccc(F)cc2F)CC1 here?
Answer: Its survival is 1% (active).

Question: For COc1ccc(NC(=O)C2=C(C)Nc3nc(SCc4ccc(Cl)cc4)nn3C2c2cccc(OC)c2OC)cc1 (stereo not given), which survival is on record?
Answer: Its survival is 60% (inactive).

Question: With C=CCn1cc(F)c(=O)n(CC=C)c1=O as the molecule, how does the survival read?
Answer: Its survival is 109% (inactive).

Question: How did the survival turn out when On1c2c(c3c4nonc4ccc31)CCCC2 was run?
Answer: The survival was 8% (active).

Question: COc1ccccc1C(=O)Nc1ccc2oc(-c3cccc(Cl)c3Cl)nc2c1 was tested. Which survival did it give?
Answer: The survival was 100% (inactive).

Question: With CCOc1ccc(NC(=O)c2cc3c(s2)-c2ccccc2OC3)cc1 as the molecule, how does the survival read?
Answer: The survival was 100% (inactive).

Question: Which survival does the source give for CC1CCN(C(=O)c2cccc(Cl)c2)CC1 here?
Answer: The survival was 112% (inactive).

Question: With Cc1ccc(Nc2c(-c3ccc(N4CCOCC4)cc3)nc3c(C)cccn23)cc1 as the molecule, how does the survival read?
Answer: The survival was 83% (inactive).

Question: How did the survival turn out when NC(=S)N/N=C/c1ccc(Sc2cccc3cccnc23)o1 was run?
Answer: Its survival is 115% (inactive).

Question: With CCC(C(=O)NC1CCCCC1)n1c(SCc2ccccc2F)nc2ccncc21 (stereo not given) as the molecule, how does the survival read?
Answer: The survival was 73% (inactive).

Question: How did the survival turn out when O=C(CSCc1cnn(-c2ccccc2)c1-n1cccc1)NCc1cccc(Cl)c1 was run?
Answer: The survival was 91% (inactive).

Question: Cc1ccccc1OCC(=O)N1CCC(c2nc3ccccc3s2)CC1 was tested. Which survival did it give?
Answer: The survival was 65% (inactive).

Question: Which survival does the source give for COc1cccc(NC(=O)C2CCC(CNS(=O)(=O)c3ccc4c(c3)CC(C)N4C(C)=O)CC2)c1 (stereo not given) here?
Answer: The survival was 95% (inactive).

Question: Which survival does the source give for O=C(CCSCc1cccc(Cl)c1)NCc1ccc(F)cc1Cl here?
Answer: The survival was 66% (inactive).

Question: Which survival does the source give for COC(=O)c1ccccc1NC(=O)c1ccc(-c2nc(COc3ccccc3)c(C)o2)cc1 here?
Answer: The survival was 135% (inactive).

Question: Which survival does the source give for CCS(=O)(=O)Nc1ccc(-c2cn3ccsc3n2)cc1 here?
Answer: Its survival is -1% (active).

Question: Which survival does the source give for Nc1cccc2c1C(=O)N(CC(=O)O)C2=O here?
Answer: The survival was 104% (inactive).

Question: How did the survival turn out when Cc1ccc(NC(=O)C(=O)NCCc2csc3nc(-c4ccccc4C)nn23)cc1Cl was run?
Answer: Its survival is 82% (inactive).

Question: For COC(=O)c1cc2sc(C)cc2n1Cc1ccc(Br)cc1F, which survival is on record?
Answer: Its survival is 76% (inactive).

Question: COc1ccc(C2=NS(=O)(=O)N(C)C(C(=O)Nc3ccc(OC(F)(F)F)cc3)=C2)cc1 was tested. Which survival did it give?
Answer: Its survival is 55% (inactive).

Question: How did the survival turn out when COc1ccccc1CNC(=O)CC(c1ccc(C)cc1)N1Cc2ccccc2C1=O (stereo not given) was run?
Answer: The survival was 60% (inactive).

Question: For O=C(CN1C(=O)CSC1=O)N1CCCCC1, which survival is on record?
Answer: The survival was 97% (inactive).

Question: CCCN(CCC)CCNC(=O)Cn1cc2c(n1)-c1c(oc(C(=O)N3CCCC3)c1C)CC2 was tested. Which survival did it give?
Answer: Its survival is 106% (inactive).

Question: For CCCCn1cc(S(=O)(=O)c2ccc(Cl)cc2)c(=O)c2cc(F)c(N3CCCCC3)cc21, which survival is on record?
Answer: The survival was 105% (inactive).

Question: COc1ccc(C2c3c(-c4ccc(F)cc4)n[nH]c3C(=O)N2c2ccccc2)cc1OC (stereo not given) was tested. Which survival did it give?
Answer: The survival was 134% (inactive).

Question: With Cc1ccc(C(=O)N2CCN(c3ccccc3F)CC2)cc1NC(=O)c1nsc2ccccc12 as the molecule, how does the survival read?
Answer: Its survival is 87% (inactive).

Question: With Oc1ccccc1-c1nc(/C=C/c2ccccc2Cl)nn1-c1ccccc1 as the molecule, how does the survival read?
Answer: The survival was 2% (active).

Question: With COC(=O)c1ccc(NC(=O)c2cc(S(=O)(=O)N3CCOCC3)cn2C)cc1 as the molecule, how does the survival read?
Answer: The survival was 84% (inactive).

Question: Which survival does the source give for COC(=O)c1cc(S(=O)(=O)NCC2CCN(Cc3cccc(F)c3)CC2)c[nH]1 here?
Answer: The survival was 90% (inactive).

Question: For Cc1ccc2nc(-c3ccc(C)o3)c(Nc3ccc4c(c3)OCCO4)n2c1, which survival is on record?
Answer: Its survival is 19% (active).

Question: Cc1cccc2nc(Cn3c(=O)n(-c4ccc(Cl)cc4)c(=O)c4c5c(sc43)CCC5)cc(=O)n12 was tested. Which survival did it give?
Answer: Its survival is 121% (inactive).

Question: With COc1ccccc1CNC(=O)CN1C(=O)CSc2ccc(S(=O)(=O)N3CCCCC3)cc21 as the molecule, how does the survival read?
Answer: The survival was 83% (inactive).

Question: For COc1ccc2cc(C(=O)NCc3ccc4c(c3)CCN4C(=O)c3ccc(F)cc3)[nH]c2c1, which survival is on record?
Answer: The survival was 68% (inactive).

Question: How did the survival turn out when Cc1cccc2nc(-c3ccccn3)c(Nc3ccc(F)cc3)n12 was run?
Answer: Its survival is 4% (active).

Question: For Cc1cccc(-c2nc(CCNC(=O)c3ccc(Br)o3)cs2)c1, which survival is on record?
Answer: Its survival is 69% (inactive).

Question: For CCOc1ccccc1CNC(=O)Cn1c(-c2ccccc2)cc(C(C)=O)c1C, which survival is on record?
Answer: The survival was 67% (inactive).

Question: Which survival does the source give for Cc1nc(SCc2ccc(Cl)cc2)c(C#N)c(C)c1Cl here?
Answer: The survival was 32% (inactive).

Question: COc1ccc(-c2nc(S(=O)(=O)c3ccc(C)cc3)c(N3CCCCC3)o2)cc1 was tested. Which survival did it give?
Answer: Its survival is 63% (inactive).

Question: For O=C(NCc1ccc(Cl)cc1)c1cc2ccc3cccnc3c2[nH]1, which survival is on record?
Answer: Its survival is 49% (inactive).

Question: With CC(C)S(=O)(=O)c1oc(-c2ccc(F)cc2)nc1S(=O)(=O)c1ccc(F)cc1 as the molecule, how does the survival read?
Answer: The survival was 26% (inactive).

Question: With COc1ccc(OC)c(NC(=O)CSc2nc3ccccc3nc2N2CCCCC2)c1 as the molecule, how does the survival read?
Answer: The survival was -10% (active).

Question: Which survival does the source give for CC1(c2ccc(Cl)cc2)CC(C)(C)N(C(=O)c2ccccc2)c2ccccc21 (stereo not given) here?
Answer: Its survival is -11% (active).

Question: CCOc1ccc(CCNC(=O)c2cnc3c(-c4ccccc4)c(C)nn3c2C)cc1OCC was tested. Which survival did it give?
Answer: Its survival is -3% (active).

Question: COc1ccc(C2C(C(N)=O)=C(C)Nc3nc(SCc4ccccc4Cl)nn32)cc1OC (stereo not given) was tested. Which survival did it give?
Answer: The survival was 143% (inactive).

Question: For COc1ccc(NC(=O)c2ccc(NC(=O)CCS(=O)(=O)c3cccs3)cc2)cc1Cl, which survival is on record?
Answer: Its survival is 81% (inactive).

Question: Which survival does the source give for Cc1cc(C)c2nc(N(Cc3cccnc3)C(=O)c3ccc(S(=O)(=O)N(C)C)cc3)sc2c1 here?
Answer: Its survival is 57% (inactive).

Question: With O=C(c1cccs1)c1cn(CCOc2ccc(Cl)cc2)c2ccccc12 as the molecule, how does the survival read?
Answer: Its survival is 80% (inactive).

Question: Which survival does the source give for COc1ccccc1NC(=O)c1ccc(COc2ccc(C)c(C)c2)o1 here?
Answer: Its survival is 0% (active).

Question: With COC(=O)c1cc2oc(C)cc2n1Cc1cccc(Cl)c1 as the molecule, how does the survival read?
Answer: Its survival is -2% (active).

Question: With Cc1ccc(-n2nc(C(=O)N3CCCCC3C)c(=O)n(C)c2=O)cc1 (stereo not given) as the molecule, how does the survival read?
Answer: The survival was 80% (inactive).

Question: Cc1ccc(-c2c(C(=O)NCCc3ccccc3)oc(=O)c3ccccc23)cc1 was tested. Which survival did it give?
Answer: The survival was 79% (inactive).

Question: How did the survival turn out when CC(C)c1ccc2oc(-c3ccc(NC(=O)c4cccc(Br)c4)cc3)nc2c1 was run?
Answer: Its survival is 70% (inactive).

Question: How did the survival turn out when CC(C)(C)OC(=O)N1CCC(c2c(C(=O)NCc3ccccn3)cnn2-c2ccccc2)CC1 was run?
Answer: The survival was 73% (inactive).

Question: With CC(C)Cc1nn2c(=O)cc(COC(=O)c3ccc(NC(=O)c4cccs4)cc3)nc2s1 as the molecule, how does the survival read?
Answer: Its survival is 127% (inactive).

Question: For Cc1ccc(NC(=O)Cn2cc(C#N)c3ccccc32)cc1, which survival is on record?
Answer: Its survival is 113% (inactive).

Question: For COc1ccc(C(=O)Nc2ccccc2-c2nc3ccccc3s2)cc1OC, which survival is on record?
Answer: Its survival is -6% (active).

Question: For Cc1cc(C)nc(SC2=CS(=O)(=O)c3ccccc32)n1, which survival is on record?
Answer: The survival was 99% (inactive).

From PubChem BioAssay AID463173 (ICCB-Longwood Screening Facility, Harvard Medical School, 2010)
